Hits are enriched below; roughly 5.2% of the tested compounds scored in any of these assays.
VDR inhibitor – vitamin D3 receptor (human) inhibition. P11473. VDR-SRC2-3 peptide fluorescence polarization, 2 h. Potency, µM, without a hit: max response, negative = inhibition, actives largely listed as inhibitors. hit rate 0.93% among 400,000. AID 504847
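The screen uses fluorescence polarization to detect compounds that interfere with recruitment of the SRC2-3 coactivator peptide to VDR; plates are read after 2 h at room temperature.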
rTrxR1 inhibitor – rat TrxR1 inhibition; O89049; recombinant rTrxR1, NADPH fluorescence consumption, selenite substrate; Potency, µM (highest dose often 114 µM), inactives show top-dose activity change, negative = inhibition, most hits filed as inhibitors; hit rate 1% among 390,000; note: nearly all actives have a fitted effect of over 65% in size
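Rat TrxR1 (90 nM in the dispensed reagent) was pre-reduced with 400 uM NADPH for 5 min at room temperature, then incubated with compound for 15 min. After 400 uM selenite was added, NADPH fluorescence (Ex 340/Em 450 nm) was followed for 8 min.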
PLK1 PBD inh – PLK1 (human) polo-box domain binding inhibition; Plk1 PBD binding of FITC phosphopeptide, fluorescence polarization; P53350; hit rate 2.8% among 360,000; Potency, µM, inactives show max response, negative = inhibition, usual class: inhibitors; note: series mostly up to about 57 µM; nearly all actives have a fitted effect of over 65% in size
Target sequence (P53350 whole entry, looked up, the tested form may be a part): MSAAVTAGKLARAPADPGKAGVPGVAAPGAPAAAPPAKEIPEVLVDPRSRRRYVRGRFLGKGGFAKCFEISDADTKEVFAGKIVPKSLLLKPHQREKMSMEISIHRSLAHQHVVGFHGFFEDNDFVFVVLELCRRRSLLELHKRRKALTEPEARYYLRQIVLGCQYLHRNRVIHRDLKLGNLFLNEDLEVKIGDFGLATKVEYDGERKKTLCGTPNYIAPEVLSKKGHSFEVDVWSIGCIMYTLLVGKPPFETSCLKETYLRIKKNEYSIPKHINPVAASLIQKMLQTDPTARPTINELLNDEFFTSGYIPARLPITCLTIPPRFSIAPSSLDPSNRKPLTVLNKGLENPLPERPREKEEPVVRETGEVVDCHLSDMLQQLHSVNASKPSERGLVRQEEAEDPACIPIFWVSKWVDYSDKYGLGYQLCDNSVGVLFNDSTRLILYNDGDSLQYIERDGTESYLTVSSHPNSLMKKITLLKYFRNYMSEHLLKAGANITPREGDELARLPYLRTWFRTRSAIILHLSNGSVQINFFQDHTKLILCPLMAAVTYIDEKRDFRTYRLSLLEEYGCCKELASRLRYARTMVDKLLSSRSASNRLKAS
IDH1 R132H inh – blocks human mutant IDH1 R132H enzyme. O75874. IDH1-R132H enzyme, NADPH consumption, diaphorase/resazurin fluorescence. Potency, µM (series often up to 76.6 µM), for inactives: top-dose activity change, negative = inhibition, usual class: inhibitors. hit rate 0.093% among 390,000; note: nearly all actives have a fitted effect of over 65% in size
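IDH1-R132H (0.5 ug/mL) preincubated 30 min with compound, then NADPH (0.016 mM) and alpha-KG (2 mM) added; 80 min at RT, pH 7.5. Remaining NADPH coupled via diaphorase/resazurin to fluorescence (540/590 nm); concentration-response curves normalized to no-enzyme control.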
TrxR1 substrate – is turned over as a substrate by rat TrxR1 | purified TrxR1 substrate turnover, NADPH consumption readout | Potency, µM (titrated, usually from 114 µM), for inactives: at the top dose activity change, negative = substrate turnover | hit rate 0.01% among 390,000 | AID 588456; note: nearly all actives have a fitted effect of over 50% in size
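Rat TrxR1, dispensed at 90 nM, was prereduced with 400 uM NADPH (final) for 5 min at ~22 deg C, then incubated with compound 15 min before 400 uM selenite. A first-read NADPH fluorescence drop versus no-compound background flagged substrates.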
Sfp PPTase inh – inhibitors of Bacillus subtilis Sfp phosphopantetheinyl transferase | Potency, µM, without a hit: largest response in the series, negative = inhibition, most hits filed as inhibitors | Biochemical Sfp PPTase activity, qHTS | AID 1490 | hit rate 3.5% among 310,000 | Q9F4F7;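 note: the enzyme is Sfp with the accession as filed and its product quenches rhodamine fluorescence; 0% = enzyme reaction without inhibitor and -100% = no enzyme wells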
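Reaction rates are the 30-min fluorescence difference (ex 525, em 598 nm) in wells containing 15 nM Sfp, 5 uM rhodamine-CoA and 12.5 uM BHQ-2-YbbR at pH 7.6 with 10 mM MgCl2.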
TbPYK inh – confirmation of Trypanosoma brucei pyruvate kinase inhibitors | shares compounds with PLK1 PBD inh | recombinant TbPYK, Kinase-Glo ATP luminescence | Potency, µM (highest dose often 76.9 µM), for inactives: at the top dose activity change, negative = inhibition, hits mostly inhibitors | hit rate 67% among 890; note: nearly all actives have a fitted effect of over 70% in size
TbPYK ADP-Glo – orthogonal confirmation of Trypanosoma brucei pyruvate kinase inhibitors | shares compounds with PLK1 PBD inh | hit rate 62% among 890 | Potency, µM (highest dose often 76.9 µM), inactives show at the highest dose activity change, negative = inhibition, usual class: inhibitors | recombinant TbPYK, ADP-Glo luminescence, 60 min | AID 720584; note: nearly all actives have a fitted effect of over 75% in size
* hit, by the source's call; ? = inconclusive; nt = not tested or not shown; [ ] = dose if it differs, or a comment. Calls come from the whole dose curve; as a rule, active = well fitted curve in the direction sought with a large enough effect; inconclusive = small, poorly fitted or top-dose-only effect, or another doubt; inactive = no such curve, though single readings can be large; an effect the other way counts as inactive or inconclusive. Unless noted, % is set by controls: 0 for no effect and ±100 for the full control effect; potency is the fitted concentration of half-maximal effect.

SMILES	VDR inhibitor	rTrxR1 inhibitor	PLK1 PBD inh	IDH1 R132H inh	TrxR1 substrate	Sfp PPTase inh	TbPYK inh	TbPYK ADP-Glo
CCn1cc(/C=C/C(=O)Nc2ccn(Cc3c(F)c(F)cc(F)c3F)n2)cn1	?	-4%	-17%	1%	-7%	28µM*	7.9µM*	13µM*
O=c1c(CCc2ccccc2)nc2cnc(N3CCOCC3)nc2n1C[C@H]1CCCO1	-27%	nt	nt	nt	nt	12%	nt	nt
COc1ccc(-n2nc3c(c2NC(=O)C(C)Cl)CSC3)cc1 (stereo not drawn)	?	1%	-13%	-8%	-4%	7%	nt	nt
COC(=O)c1ccc2nc(-c3ccco3)c(Cc3ccc(C)cc3)n2c1	nt	nt	-17%	nt	nt	nt	20µM*	25µM*
CCN1/C(=C/c2ccc3ccccc3[n+]2CC)C=Cc2ccccc21	15%	?	-22%	8%	-5%	50µM*	11µM*	?
CC(=O)c1ccc(-c2cnc3c(NC=O)cc(-c4cnn(C)c4)cn23)cc1	nt	nt	-21%	nt	nt	nt	nt	nt
CC1(C)CC(=O)C([C@H]2C3=C(CC(C)(C)CC3=O)Oc3ccccc32)C(=O)C1	7%	nt	nt	nt	nt	15%	nt	nt
CC(C)(NC(=O)c1ccccc1)c1nc2ccccc2s1	?	21%[57.1 µM]	12µM*	1%	5%[57.1 µM]	nt	8.9µM*	10µM*
CCN(CC)c1ccc(/C=C/c2ccccn2)cc1	nt	?	nt	nt	-30%	nt	nt	nt
COc1ccc(/C=C2/C(=O)ON=C2C)cc1Br	?	-37%	1.9µM*	9%	-2%[57.1 µM]	?	?	?
Cc1cccc(C)c1NC(=O)C(c1ccnc2ccccc12)n1c(=O)c(-c2ccccc2)nc2ccccc21 (stereo not drawn)	nt	nt	1%	nt	nt	nt	nt	nt
CCCCCNC(=O)C(c1ccccc1)n1c(=O)c(-c2cc3ccccc3[nH]2)nc2ccccc21 (stereo not drawn)	nt	nt	-5%	nt	nt	nt	nt	nt
CCOC(=O)C1CCCN(C(=O)c2ccc(-c3ccc([N+](=O)[O-])cc3)o2)C1 (stereo not drawn)	?	10µM*	30µM*	2%	0%	nt	?	?
CCOC(=O)c1c(NS(=O)(=O)c2ccc(Br)cc2)sc2c1CCC2	-27%	?	21µM*	-6%	-7%	nt	35µM*	?
COc1ccc(OC)c(C2CC(=O)N3CN(c4cccc(Cl)c4C)CSC3=C2C#N)c1 (stereo not drawn)	32µM*	?	?	-1%	9%[57.1 µM]	3.5µM*	16µM*	7.9µM*
CC(NC(=O)COC(=O)CNC(=O)C1CCCCC1)c1ccccc1 (stereo not drawn)	-3%	10%	-7%	0%	-3%	nt	nt	nt
CCOC(=O)CNS(=O)(=O)c1ccc(F)cc1Br	4%	?	nt	nt	-7%	-9%	nt	nt
COc1cc(N=c2ssnc2Cl)c(OC)cc1Cl	16µM*	?	1.7µM*	46µM*	-13%[57.1 µM]	10µM*	4.5µM*	6.3µM*
CCNC(=O)/C=C/c1cccc(Br)c1	-11%	nt	nt	nt	nt	15%	nt	nt
Cc1nn(C)c(Sc2ccccc2N)c1[N+](=O)[O-]	?	70%	13µM*	1%	1%	3.5µM*	13µM*	13µM*
CC(C)CN(C(=O)CN1CCN(c2ccc(O)cc2)CC1)c1c(N)n(CC(C)C)c(=O)[nH]c1=O	-9%	3%	-11%	3%	1%	25µM*	?	?
COc1ccc(CN(CCC(c2ccc3c(c2)OCO3)c2ccccc2OC)C(C)=O)cc1 (stereo not drawn)	-14%	25%	nt	0%	3%	nt	nt	nt
COc1ccc(OC)c(C2CC(=O)N3CN(c4cccc(Cl)c4)CSC3=C2C#N)c1 (stereo not drawn)	50µM*	-38%	-8%	-1%	6%[57.1 µM]	10µM*	?	40µM*
Cc1nc(C)c(-c2csc(Nc3ccccn3)n2)s1	0%	-7%	-6%	4%	0%	-22%	nt	nt
CCN(CC)c1ccc(S(=O)(=O)N2CCOCC2)cc1NC(=O)COC(=O)/C=C/c1ccccc1	-16%	-4%	-1%	-9%	-11%	nt	nt	nt
SMILES	VDR inhibitor	rTrxR1 inhibitor	PLK1 PBD inh	IDH1 R132H inh	TrxR1 substrate	Sfp PPTase inh	TbPYK inh	TbPYK ADP-Glo
O=C(O)c1ccc2c(c1)C(=O)/C(=C/c1ccccc1)C2=O	?	-6%	2.4µM*	2%	0%	-1%	16µM*	35µM*
NC(=O)CSc1nnc(-c2cccc(S(=O)(=O)N3CCOCC3)c2)n1C1CCCCCC1	?	12%[57.1 µM]	3µM*	-1%	-11%	11%	-13%	-19%
O=C(CSc1nnc(-c2ccco2)n1CC1CCCO1)c1ccc(F)cc1 (stereo not drawn)	-29%	16µM*	2.7µM*	-3%	-1%	50µM*	?	40µM*
Cc1nc(CC(=O)Nc2ccc(C)c(C)c2)cs1	-8%	3%	nt	2%	7%	nt	nt	nt
CC(=O)Nc1cccc(C(=O)NCc2ccc3c(c2)CCN3C(=O)c2ccc(F)cc2)c1	10%	17%[57.1 µM]	nt	-14%	3%[57.1 µM]	nt	nt	nt
O=C1C=CC(=O)N1CCNc1ncc(C(F)(F)F)cc1Cl	22µM*	2µM*	2.7µM*	5%	-7%	7.1µM*	1.3µM*	4µM*
CC1CCc2c(sc(Nc3nc4c(F)cccc4s3)c2C(N)=O)C1 (stereo not drawn)	-29%	?	-6%	0%	11%	25µM*	8.9µM*	14µM*
COc1cc(/C=C2\C(=O)ON=C2c2ccccc2)cc(OC)c1OC	28µM*	18µM*	7.5µM*	1%	5%	50µM*	?	?
S=C(c1ccc(Br)cc1)N1CCN(Cc2ccccc2)CC1	?	4%	6.7µM*	1%	3%	11µM*	1.3µM*	8.9µM*
Cc1cc(Br)ccc1NC(=O)CN(C)C(=O)Cn1c(=O)cnc2ccccc21	6%	-4%	-15%	-3%	1%	-7%	?	?
CCCCCCCCN1C(=O)[C@H](CC(=O)NCc2ccc(OC)c(OC)c2)C[C@@]2(C(=O)OC)CCCCC=C12	nt	nt	0%	nt	nt	nt	nt	nt
COc1cccc2sc(N3CCN(C(=O)c4ccc([N+](=O)[O-])o4)CC3)nc12	-15%	?	-18%	7%	-15%	nt	nt	nt

Screening results (PubChem)
